Reference: PubChem BioAssay AID1159580 (chemical genetic matrix, 2015)
The campaign covered roughly 5,500 compounds. About 2,000 (36%) were called active. Not shown: some 18% with an inconclusive outcome. Cut-off read from the data, not from the text of the source: active = normalized growth mostly below about 0.91 (no sharp cut-off); inconclusive = no clear call, values can overlap the other calls; inactive = mostly above about 0.92. The list shows a part of the results.

Experiment: chemical genetic growth profiling, strain panel (AID 1159580);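 note: tested at 20 µM; growth read once vehicle control cultures reached saturation at 30 °C; 1 = growth at the plate median or of vehicle wells; lower values mean less growth of the strain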
Details: growth OD
[1] = S. cerevisiae deletion strains, locus YAL013W, strain DEP1, hits give low values
[2] = S. cerevisiae deletion strains, locus YBR021W, strain FUR4, hits give low values
[3] = S. cerevisiae deletion strains, locus YBR229C, strain ROT2, hits give low values
[4] = S. cerevisiae deletion strains, locus YCL029C, strain bik1, hits give low values
[5] = S. cerevisiae deletion strains, locus YDL035C, strain GPR1, hits give low values
[6] = S. cerevisiae deletion strains, locus YDL074C, strain BRE1, hits give low values
[7] = S. cerevisiae deletion strains, locus YDL101C, strain DUN1, hits give low values
[8] = S. cerevisiae deletion strains, locus YDL185W, strain tfp1, hits give low values
[9] = S. cerevisiae deletion strains, locus YDL192W, strain arf1, hits give low values
[10] = S. cerevisiae deletion strains, locus YDR101C, strain arx1, hits give low values
[11] = S. cerevisiae deletion strains, locus YDR162C, strain NBP2, hits give low values
[12] = S. cerevisiae deletion strains, locus YDR318W, strain mcm21, hits give low values
[13] = S. cerevisiae deletion strains, locus YDR388W, hits give low values
[14] = S. cerevisiae deletion strains, locus YDR502C, strain sam2, hits give low values
[15] = S. cerevisiae deletion strains, locus YEL061C, strain CIN8, hits give low values
[16] = S. cerevisiae deletion strains, locus YER110C, hits give low values
[17] = S. cerevisiae deletion strains, locus YER155C, strain BEM2, hits give low values
[18] = S. cerevisiae deletion strains, locus YER167W, strain BCK2, hits give low values
[19] = S. cerevisiae deletion strains, locus YGL078C, strain dbp3, hits give low values
[20] = S. cerevisiae deletion strains, locus YGL086W, strain mad1, hits give low values
[21] = S. cerevisiae deletion strains, locus YGL248W, strain PDE1, hits give low values
[22] = S. cerevisiae deletion strains, locus YGR135W, strain pre9, hits give low values
[23] = S. cerevisiae deletion strains, locus YGR252W, strain gcn5, hits give low values
[24] = S. cerevisiae deletion strains, locus YHR030C, strain SLT2, hits give low values
[25] = S. cerevisiae deletion strains, locus YHR079C, strain IRE1 (second series), hits give low values
[26] = S. cerevisiae deletion strains, locus YHR094C, strain hxt1, hits give low values
[27] = S. cerevisiae deletion strains, locus YHR129C, strain ARP1, hits give low values
[28] = S. cerevisiae deletion strains, locus YHR200W, strain rpn10, hits give low values
[29] = S. cerevisiae deletion strains, locus YIL066C, strain RNR3, hits give low values
[30] = S. cerevisiae deletion strains, locus YIL073C, strain SPO22, hits give low values
[31] = S. cerevisiae deletion strains, locus YIL125W, strain kgd1, hits give low values
[32] = S. cerevisiae deletion strains, locus YIR030C, strain dcg1, hits give low values
[33] = S. cerevisiae deletion strains, locus YJL095W, strain BCK1, hits give low values
[34] = S. cerevisiae deletion strains, locus YJL134W, strain LCB3, hits give low values
[35] = S. cerevisiae deletion strains, locus YJL168C, strain set2, hits give low values
[36] = S. cerevisiae deletion strains, locus YJL187C, strain SWE1 (second series), hits give low values
[37] = S. cerevisiae deletion strains, locus YJR043C, strain POL32, hits give low values
[38] = S. cerevisiae deletion strains, locus YKL068W, hits give low values
[39] = S. cerevisiae deletion strains, locus YKR001C, strain vps1, hits give low values
[40] = S. cerevisiae deletion strains, locus YLR039C, strain RIC1, hits give low values
[41] = S. cerevisiae deletion strains, locus YLR058C, strain SHM2, hits give low values
[42] = S. cerevisiae deletion strains, locus YLR102C, strain apc9, hits give low values
[43] = S. cerevisiae deletion strains, locus YLR262C, strain YPT6, hits give low values
[44] = S. cerevisiae deletion strains, locus YLR268W, strain sec22, hits give low values
[45] = S. cerevisiae deletion strains, locus YLR330W, strain CHS5, hits give low values
[46] = S. cerevisiae deletion strains, locus YLR342W, strain FKS1 (second series), hits give low values
[47] = S. cerevisiae deletion strains, locus YLR371W, strain rom2, hits give low values
[48] = S. cerevisiae deletion strains, locus YLR418C, strain cdc73, hits give low values
[49] = S. cerevisiae deletion strains, locus YML016C, strain PPZ1, hits give low values
[50] = S. cerevisiae deletion strains, locus YML032C, strain rad52, hits give low values
[51] = S. cerevisiae deletion strains, locus YML124C, strain tub3, hits give low values
[52] = S. cerevisiae deletion strains, locus YMR078C, strain ctf18, hits give low values
[53] = S. cerevisiae deletion strains, locus YMR223W, strain ubp8, hits give low values
[54] = S. cerevisiae deletion strains, locus YMR307W, strain GAS1, hits give low values
[55] = S. cerevisiae deletion strains, locus YNL067W, strain RPL9B, hits give low values
[56] = S. cerevisiae deletion strains, locus YNL153C, strain GIM3, hits give low values
[57] = S. cerevisiae deletion strains, locus YNL233W, strain BNI4, hits give low values
[58] = S. cerevisiae deletion strains, locus YNL250W, strain rad50, hits give low values
[59] = S. cerevisiae deletion strains, locus YNL271C, strain bni1, hits give low values
[60] = S. cerevisiae deletion strains, locus YNL298W, strain CLA4, hits give low values
[61] = S. cerevisiae deletion strains, locus YNL307C, strain MCK1, hits give low values
[62] = S. cerevisiae deletion strains, locus YNL322C, strain KRE1, hits give low values
[63] = S. cerevisiae deletion strains, locus YNR052C, strain pop2, hits give low values
[64] = S. cerevisiae deletion strains, locus YOL012C, strain htz1
[65] = S. cerevisiae deletion strains, locus YOL147C, strain pex11, hits give low values
[66] = S. cerevisiae deletion strains, locus YOR061W, strain CKA2, hits give low values
[67] = S. cerevisiae deletion strains, locus YOR069W, strain VPS5, hits give low values
[68] = S. cerevisiae deletion strains, locus YOR136W, strain idh2, hits give low values
[69] = S. cerevisiae deletion strains, locus YOR144C, strain elg1, hits give low values
[70] = S. cerevisiae deletion strains, locus YOR184W, strain ser1, hits give low values
[71] = S. cerevisiae deletion strains, locus YOR316C, strain cot1, hits give low values
[72] = S. cerevisiae deletion strains, locus YPR119W, strain clb2, hits give low values
[73] = S. cerevisiae deletion strains, locus YPR141C, strain kar3, hits give low values
[74] = S. cerevisiae deletion strains, locus YPR163C, strain tif3, hits give low values
[75] = S. cerevisiae deletion strains, locus YPR167C, strain met16, hits give low values
[76] = S. cerevisiae deletion strains, strain wtn01, hits give low values

Measured: normalized growth

CC(=O)OCC1(C)CCC2(C)CCC3(C)C4=CCc5c(cc(OC(C)=O)c(OC(C)=O)c5C)C4(C)CCC3(C)C2C1 (stereo not given)
inactive: [1] 1.01 | [2] 0.994 | [3] 1.02 | [4] 1.01 | [5] 1.02 | [6] 1.04 | [7] 1.02 | [8] 1.01 | [9] 1.01 | [10] 0.974 | [11] 1.04 | [12] 1.01 | [13] 0.997 | [14] 0.984 | [15] 1.01 | [16] 0.999 | [17] 1.01 | [18] 1 | [19] 1 | [20] 0.998 | [21] 1.04 | [22] 1 | [23] 0.992 | [24] 1.02 | [25] 1 | [26] 1.02 | [27] 1.02 | [28] 1.01 | [29] 1.02 | [30] 1.02 | [31] 1 | [32] 1 | [33] 1.04 | [34] 1.01 | [35] 1.01 | [36] 1.02 | [37] 1.02 | [38] 1.01 | [39] 0.997 | [40] 1.03 | [41] 1.02 | [42] 1 | [43] 1.07 | [44] 1 | [45] 1.01 | [46] 1.01 | [47] 1.01 | [48] 1.07 | [49] 1.02 | [50] 1 | [51] 0.997 | [52] 1.01 | [53] 1.01 | [54] 1.07 | [55] 1.03 | S. cerevisiae deletion strains, locus YNL128W, strain TEP1, hits give low values 1.01 | [56] 1.02 | [57] 1.03 | [58] 1 | [59] 0.999 | [60] 1 | [61] 1 | [62] 1.02 | [63] 1.01 | [64] 1.15 | [65] 0.993 | [66] 1.02 | [67] 1.01 | [68] 0.998 | [69] 0.994 | [70] 1.04 | [71] 1 | [72] 1 | [73] 1.01 | [74] 1.02 | [75] 1 | [76] 1.03 | S. cerevisiae strains, strain wild type, hits give low values 0.992

COC(=O)[C@]1(C)CC[C@]2(C)CC[C@]3(C)C4=CCc5c(cc(O)c(O)c5C)[C@]4(C)CC[C@@]3(C)C2C1 (stereo not given in full)
inactive: [1] 0.992 | [2] 0.985 | [3] 0.989 | [4] 0.98 | [5] 0.968 | [6] 0.915 | [7] 0.975 | S. cerevisiae deletion strains, locus YDL134C, strain PPH21, hits give low values 1.01 | [8] 0.984 | [9] 0.968 | [10] 0.947 | [11] 0.992 | [12] 0.994 | [13] 0.983 | [14] 0.961 | [15] 0.991 | [16] 0.978 | [17] 0.992 | [18] 0.992 | [19] 0.981 | [20] 0.94 | [21] 0.985 | S. cerevisiae deletion strains, locus YGR078C, strain PAC10, hits give low values 0.971 | [22] 0.99 | [23] 1.09 | [24] 0.994 | [25] 0.982 | [26] 0.978 | [27] 0.962 | [28] 0.986 | [29] 0.969 | [30] 0.983 | [31] 0.975 | [32] 0.982 | [33] 0.958 | [34] 0.991 | [35] 0.978 | [36] 0.961 | [37] 0.989 | S. cerevisiae deletion strains, locus YKL009W, strain mrt4, hits give low values 1.03 | [38] 0.977 | S. cerevisiae deletion strains, locus YKL085W, strain MDH1 (second series), hits give low values 0.977 | S. cerevisiae deletion strains, locus YKL085W, strain MDH1, hits give low values 0.977 | [39] 0.937 | [40] 0.945 | [41] 0.983 | [42] 0.984 | [43] 0.938 | [44] 0.939 | [45] 0.988 | [46] 0.953 | [47] 0.955 | [49] 0.982 | [50] 1.01 | [51] 0.98 | [52] 0.958 | [53] 0.984 | S. cerevisiae deletion strains, locus YMR263W, strain SAP30, hits give low values 0.998 | [54] 0.954 | [55] 0.998 | [56] 0.973 | [57] 0.951 | [58] 0.977 | [59] 0.979 | [60] 1.01 | [61] 0.962 | [62] 0.993 | [63] 0.985 | [64] 1.1 | [65] 0.998 | [66] 0.981 | [67] 0.984 | [68] 0.966 | [69] 0.973 | [70] 0.902 | [71] 0.983 | [72] 0.971 | [73] 0.968 | [74] 0.968 | [75] 0.976 | [76] 0.929
active: [48] 0.802
